These results are taken from PubChem BioAssay (EPA / NIEHS).

Inconclusive results are not listed. Activity calls are given as the source filed them. The calls were made as follows: active = hit-call score of the fitted dose curve at least 0.9, where 1 is the maximum; inconclusive = response in the unintended direction; inactive = score below 0.9.

What is called AC50 is the concentration at which the activity in the assay is half-maximal.

The nature of assay [1]: ATG_M_06_XSP1: Attagene TRANS-FACTORIAL Multi-Species (XSP1) HepG2 Assay for M06 Transcription Factor (Internal Marker) (AID 2283790). The method in brief: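 Transfected HepG2 multi-reporter system treated 24 h in the presence of 3 nM 6-alpha-fluorotestosterone. The M06 internal marker transcript was quantified by RT-PCR with capillary electrophoresis as a background control, and gain of signal was scored versus DMSO.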

Assay [2] concerns the target Peroxisome proliferator-activated receptor gamma (Homo sapiens) (UniProt P37231). In words: ATG_hPPARg_XSP1: Attagene TRANS-FACTORIAL Multi-Species (XSP1) HepG2 Assay for human Peroxisome Proliferator-activated Receptor gamma (PPARg) (AID 2283800). Summed up: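 HepG2 cells transiently transfected with GAL4-UAS reporter units carrying chimeric NR-Gal4 proteins; 3 nM 6-alpha-fluorotestosterone present. After 24 h dosing, reporter mRNA quantified by RT-PCR and capillary electrophoresis; gain of signal relative to DMSO.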

Assay [3] deals with mouse Peroxisome Proliferator-activated Receptor gamma (PPARg), Pparg (gene 19016) (UniProt P37238). In words: ATG_mPPARg_XSP1: Attagene TRANS-FACTORIAL Multi-Species (XSP1) HepG2 Assay for mouse Peroxisome Proliferator-activated Receptor gamma (PPARg) (AID 2283802). The method in brief:
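HepG2 cells transiently transfected with GAL4-UAS reporter units driven by mouse PPARg–GAL4 chimera; 3 nM 6-alpha-fluorotestosterone present. After 24 h dosing, reporter mRNA quantified by RT-PCR, fluorescent labelling and capillary electrophoresis; gain of signal versus DMSO.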

Assay [4] addresses frog Thyroid hormone Receptor alpha (TRa), thra-a (gene 397942) (UniProt P15204). In words: ATG_frTRa_XSP1: Attagene TRANS-FACTORIAL Multi-Species (XSP1) HepG2 Assay for frog Thyroid hormone Receptor alpha (TRa) (AID 2283804). Summed up: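 HepG2 cells transiently transfected with frog TRa-GAL4 chimeric reporter units, dosed 24 hr with 3 nM 6-alpha-fluorotestosterone present; reporter mRNA quantified by RT-PCR, fluorescent labelling and capillary electrophoresis, gain of signal versus DMSO.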

Assay [5] deals with human Thyroid hormone Receptor alpha (TRa), THRA (gene 7067) (UniProt P10827). The assay is described as follows: ATG_hTRa_XSP1: Attagene TRANS-FACTORIAL Multi-Species (XSP1) HepG2 Assay for human Thyroid hormone Receptor alpha (TRa) (AID 2283805). Summed up:
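HepG2 cells transiently transfected with GAL4-UAS reporter units expressing chimeric NR-Gal4 proteins, dosed 24 hours with 3 nM 6-alpha-fluorotestosterone present. Reporter mRNA measured by RT-PCR and capillary electrophoresis; gain of signal fitted versus DMSO.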

Assay [6] concerns turtle Thyroid Hormone Receptor, alpha (TRa), gene 101949057. In words: ATG_trTRa_XSP1: Attagene TRANS-FACTORIAL Multi-Species (XSP1) HepG2 Assay for turtle Thyroid Hormone Receptor, alpha (TRa) (AID 2283806). The method in brief:
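HepG2 cells transiently transfected with GAL4-UAS reporter units and chimeric receptor-Gal4 constructs, with 3 nM 6-alpha-fluorotestosterone present. Reporter mRNA was quantified 24 h after dosing by RT-PCR, 6-FAM labelling and capillary electrophoresis; gain of signal versus DMSO.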

Assay [7] concerns the target human Thyroid hormone Receptor beta (TRb), THRB (gene 7068) (UniProt P10828). The assay is described as follows: ATG_hTRb_XSP1: Attagene TRANS-FACTORIAL Multi-Species (XSP1) HepG2 Assay for human Thyroid hormone Receptor beta (TRb) (AID 2283808). The method in brief: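 HepG2 cells transiently transfected with reporter units driving GAL4-UAS reporters for chimeric NR-Gal4 proteins; 24 h chemical exposure with 3 nM 6-alpha-fluorotestosterone present. Reporter mRNA quantified by RT-PCR and capillary electrophoresis, gain of signal versus DMSO.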

Assay [8] is described as follows: ATG_XTT_Cytotoxicity_XSP1: Cytotoxicity Assessment in the Attagene TRANS-FACTORIAL Multi-Species (XSP1) HepG2 Assay (AID 2283810). Summed up:
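XTT viability readout taken at 24 hours post-dosing in HepG2 liver cells co-treated with 3 nM 6-alpha-fluorotestosterone. Signal loss relative to DMSO controls reflects cytotoxicity.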

Assay [9] is described as follows: ATG_M_06_XSP2: Attagene TRANS-FACTORIAL Multi-Species (XSP2) HepG2 Assay for M06 Transcription Factor (Internal Marker) (AID 2283811).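 Also: hits are increases in signal above the DMSO baseline.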 The method in brief:
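HepG2, multiplexed reporter transfection; 24 h dosing; AR stimulated with 3 nM 6-alpha-fluorotestosterone + 1.5 nM norgestrel; RNA → RT-PCR → 6-FAM primer extension → HpaI → CE. Positive direction vs DMSO.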

The target in assay [10] is Estrogen receptor beta (Homo sapiens) (UniProt Q92731). The assay is described as follows: ATG_hERb_XSP2: Attagene TRANS-FACTORIAL Multi-Species (XSP2) HepG2 Assay for human Estrogen Receptor (ERb) (AID 2283813).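 Also: actives raise reporter mRNA above DMSO so AC50 reflects agonist induction.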 The method in brief:
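HepG2 cells transiently transfected with GAL4-UAS reporter units and chimeric human ERb-Gal4, 24 h exposure. Reporter mRNA quantified by RT-PCR with FAM labelling, HpaI digestion and capillary electrophoresis; gain of signal versus DMSO.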

For assay [11] the target is unchanged. In words: ATG_hERb_XSP1: Attagene TRANS-FACTORIAL Multi-Species (XSP1) HepG2 Assay for human Estrogen Receptor (ESR2) (AID 2283788). The method in brief: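 Measured endpoint is transcriptional gain of signal from a GAL4-UAS reporter controlled by chimeric ERβ in HepG2 liver cells. Exposure lasts 24 h alongside 3 nM 6-alpha-fluorotestosterone, with DMSO as negative control.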

For assay [12], the target named is GAL4 Transcription Factor (Internal Marker), GAL4 (gene 855828) (UniProt P04386). The assay is described as follows: ATG_GAL4_XSP1: Attagene TRANS-FACTORIAL Multi-Species (XSP1) HepG2 Assay for GAL4 Transcription Factor (Internal Marker) (AID 2283789). The method in brief: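 HepG2 cells transiently transfected with multiplexed GAL4-UAS reporter units were exposed for 24 h with 3 nM 6-alpha-fluorotestosterone present. Reporter mRNA was quantified by RT-PCR, FAM labelling, HpaI digestion and capillary electrophoresis; background-control readout, gain-of-signal versus DMSO.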

Assay [13] deals with zebrafish Peroxisome Proliferator-activated Receptor gamma (PPARg), gene 557037. In words: ATG_zfPPARg_XSP1: Attagene TRANS-FACTORIAL Multi-Species (XSP1) HepG2 Assay for zebrafish Peroxisome Proliferator-activated Receptor gamma (PPARg) (AID 2283801). Summed up: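 HepG2 cells transiently transfected with GAL4-UAS reporter units including a zebrafish PPARg–GAL4 chimera, dosed 24 h with 3 nM 6-alpha-fluorotestosterone present. Reporter mRNA quantified by RT-PCR, FAM labelling, HpaI digestion and capillary electrophoresis; induction versus DMSO.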

In assay [14] the target is zebrafish Thyroid Hormone Receptor alpha (TRa), thraa (gene 30670) (UniProt Q98867). The assay is described as follows: ATG_zfTRa_XSP1: Attagene TRANS-FACTORIAL Multi-Species (XSP1) HepG2 Assay for zebrafish Thyroid Hormone Receptor alpha (TRa) (AID 2283807). Summed up: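 HepG2 cells transiently transfected with GAL4-UAS reporter units including a zebrafish TRa–Gal4 chimera, dosed 24 h with 3 nM 6-alpha-fluorotestosterone present. Reporter mRNA quantified by RT-PCR and capillary electrophoresis; gain versus DMSO.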

Assay [15] addresses zebrafish Thyroid Hormone Receptor beta (TRb), thrb (gene 30607) (UniProt Q9PVE4). In words: ATG_zfTRb_XSP1: Attagene TRANS-FACTORIAL Multi-Species (XSP1) HepG2 Assay for zebrafish Thyroid Hormone Receptor beta (TRb) (AID 2283809). The method in brief:
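HepG2 cells transiently transfected with multiplexed GAL4-UAS reporter units expressing chimeric zebrafish TRb–Gal4. Dosed 24 h with 3 nM 6-alpha-fluorotestosterone present; reporter mRNA measured by RT-PCR, HpaI digestion and capillary electrophoresis; gain of signal versus DMSO.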

In assay [16] the test system is turtle Estrogen Receptor (ERa), gene 101933533. In words: ATG_trERa_XSP2: Attagene TRANS-FACTORIAL Multi-Species (XSP2) HepG2 Assay for turtle Estrogen Receptor (ERa) (AID 2283812).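 Also: human HepG2 liver cells transiently expressing turtle ERa-Gal4 chimeric receptor; actives raise reporter signal above DMSO so AC50 reflects agonist activity.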 The method in brief: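 HepG2 cells transiently transfected with GAL4-UAS reporter units expressing turtle ERa-Gal4 chimera. Reporter mRNA measured after 24 h dosing by RT-PCR, fluorescent labelling and capillary electrophoresis; gain of signal fitted versus DMSO.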

Assay [17] has as its target GAL4 Transcription Factor (Internal Marker), GAL4 (gene 855828) (UniProt P04386). The assay is described as follows: ATG_GAL4_XSP2: Attagene TRANS-FACTORIAL Multi-Species (XSP2) HepG2 Assay for GAL4 Transcription Factor (Internal Marker) (AID 2283814).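 Also: GAL4 reporter mRNA background control in MRTU transfected cells not a receptor target.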 Summed up:
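HepG2 cells transiently transfected with GAL4-UAS reporter units, stimulated with 3 nM 6-alpha-fluorotestosterone plus 1.5 nM norgestrel, dosed 24 h. Reporter mRNA by RT-PCR/capillary electrophoresis; gain-of-signal fit versus DMSO, background control.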

A short description of assay [18]: ATG_M_32_XSP1: Attagene TRANS-FACTORIAL Multi-Species (XSP1) HepG2 Assay for M32 Transcription Factor (Internal Marker) (AID 2283799). Summed up: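 HepG2 cells transiently transfected with multi-species TRANS reporter units, dosed 24 h with 3 nM 6-alpha-fluorotestosterone present. Internal-marker reporter mRNA quantified by RT-PCR and capillary electrophoresis; positive-direction fit versus DMSO.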

The target in the next assay is AR (gene 367) (UniProt P10275). The assay is described as follows: ACEA_AR_antagonist_80hr: ACEA Biosciences xCELLigence Real-Time Cell Analysis on Androgen Receptor Antagonism for Proliferation (AID 2283787).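 Also: 22Rv1 human prostate cancer cells with growth followed by electrical impedance; hits lower the impedance growth signal relative to DMSO.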 Summed up: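 Growth-kinetic antagonist readout in 22Rv1 cells, taken 80 h after continuous compound exposure. Activity fitted as signal loss relative to DMSO negative control.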
Chain of AR (gene 367) (P10275 whole entry, looked up): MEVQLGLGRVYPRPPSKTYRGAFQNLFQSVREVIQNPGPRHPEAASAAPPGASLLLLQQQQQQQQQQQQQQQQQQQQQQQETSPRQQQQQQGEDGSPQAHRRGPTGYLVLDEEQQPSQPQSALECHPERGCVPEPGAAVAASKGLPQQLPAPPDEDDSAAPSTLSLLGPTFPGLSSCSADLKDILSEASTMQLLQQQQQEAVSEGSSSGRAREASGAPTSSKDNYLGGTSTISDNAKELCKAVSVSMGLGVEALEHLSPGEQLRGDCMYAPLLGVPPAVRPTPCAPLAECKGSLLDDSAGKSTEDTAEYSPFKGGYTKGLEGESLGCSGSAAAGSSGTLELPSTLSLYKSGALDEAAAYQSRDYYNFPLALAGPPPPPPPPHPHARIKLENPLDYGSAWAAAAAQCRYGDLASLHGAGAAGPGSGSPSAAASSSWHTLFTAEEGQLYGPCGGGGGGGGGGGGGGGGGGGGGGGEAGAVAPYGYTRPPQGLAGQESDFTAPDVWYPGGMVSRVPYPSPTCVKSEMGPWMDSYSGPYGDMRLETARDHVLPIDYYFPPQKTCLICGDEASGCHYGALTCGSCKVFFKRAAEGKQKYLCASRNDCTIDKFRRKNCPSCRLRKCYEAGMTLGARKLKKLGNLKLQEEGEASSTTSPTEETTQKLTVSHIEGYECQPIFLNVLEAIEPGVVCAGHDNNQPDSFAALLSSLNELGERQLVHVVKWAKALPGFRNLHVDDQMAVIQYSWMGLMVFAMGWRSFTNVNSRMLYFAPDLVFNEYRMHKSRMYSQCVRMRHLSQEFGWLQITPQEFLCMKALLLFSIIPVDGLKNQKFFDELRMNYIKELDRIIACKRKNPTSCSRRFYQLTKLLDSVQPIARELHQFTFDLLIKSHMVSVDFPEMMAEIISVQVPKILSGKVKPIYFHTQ

Chain of mouse Peroxisome Proliferator-activated Receptor gamma (PPARg), Pparg (gene 19016) (P37238 whole entry, looked up, the tested form may be a part): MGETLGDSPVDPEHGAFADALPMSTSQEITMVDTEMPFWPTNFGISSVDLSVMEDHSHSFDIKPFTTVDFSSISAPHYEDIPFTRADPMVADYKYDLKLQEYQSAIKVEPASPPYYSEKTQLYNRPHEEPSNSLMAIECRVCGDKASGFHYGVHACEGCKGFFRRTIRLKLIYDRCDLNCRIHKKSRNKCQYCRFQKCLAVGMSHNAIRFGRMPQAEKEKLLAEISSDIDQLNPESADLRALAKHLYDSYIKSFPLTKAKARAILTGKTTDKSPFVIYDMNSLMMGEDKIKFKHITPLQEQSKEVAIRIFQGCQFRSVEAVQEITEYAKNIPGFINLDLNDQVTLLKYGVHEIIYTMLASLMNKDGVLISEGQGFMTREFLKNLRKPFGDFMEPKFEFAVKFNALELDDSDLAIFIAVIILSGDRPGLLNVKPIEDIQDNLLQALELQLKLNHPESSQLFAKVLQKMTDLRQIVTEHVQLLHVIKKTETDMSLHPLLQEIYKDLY
Chain of GAL4 Transcription Factor (Internal Marker), GAL4 (gene 855828) (P04386 whole entry, looked up, the tested form may be a part): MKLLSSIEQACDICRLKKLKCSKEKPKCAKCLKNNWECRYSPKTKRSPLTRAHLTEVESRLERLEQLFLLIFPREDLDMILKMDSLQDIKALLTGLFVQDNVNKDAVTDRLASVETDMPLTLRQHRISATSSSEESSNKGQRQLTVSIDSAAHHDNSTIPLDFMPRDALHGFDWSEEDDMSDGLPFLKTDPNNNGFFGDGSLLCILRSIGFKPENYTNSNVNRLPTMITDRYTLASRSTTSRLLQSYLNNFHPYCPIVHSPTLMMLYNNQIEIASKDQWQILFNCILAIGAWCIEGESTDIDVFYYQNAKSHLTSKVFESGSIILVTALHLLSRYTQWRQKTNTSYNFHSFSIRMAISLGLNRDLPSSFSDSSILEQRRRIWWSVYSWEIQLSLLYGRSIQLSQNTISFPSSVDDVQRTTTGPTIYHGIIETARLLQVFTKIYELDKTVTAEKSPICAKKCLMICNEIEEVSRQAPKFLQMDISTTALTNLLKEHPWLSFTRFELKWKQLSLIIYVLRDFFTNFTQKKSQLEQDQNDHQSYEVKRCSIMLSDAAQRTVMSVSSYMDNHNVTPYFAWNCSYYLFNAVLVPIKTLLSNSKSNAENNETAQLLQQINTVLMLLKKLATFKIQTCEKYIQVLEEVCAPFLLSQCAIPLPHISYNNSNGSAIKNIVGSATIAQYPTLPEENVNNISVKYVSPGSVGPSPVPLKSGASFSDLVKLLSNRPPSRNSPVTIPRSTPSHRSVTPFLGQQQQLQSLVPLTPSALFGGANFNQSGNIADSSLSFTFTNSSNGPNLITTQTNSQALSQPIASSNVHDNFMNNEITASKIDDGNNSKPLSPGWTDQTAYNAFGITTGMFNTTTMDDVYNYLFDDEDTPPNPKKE
Chain of Peroxisome proliferator-activated receptor gamma (Homo sapiens) (P37231 whole entry, looked up, the tested form may be a part): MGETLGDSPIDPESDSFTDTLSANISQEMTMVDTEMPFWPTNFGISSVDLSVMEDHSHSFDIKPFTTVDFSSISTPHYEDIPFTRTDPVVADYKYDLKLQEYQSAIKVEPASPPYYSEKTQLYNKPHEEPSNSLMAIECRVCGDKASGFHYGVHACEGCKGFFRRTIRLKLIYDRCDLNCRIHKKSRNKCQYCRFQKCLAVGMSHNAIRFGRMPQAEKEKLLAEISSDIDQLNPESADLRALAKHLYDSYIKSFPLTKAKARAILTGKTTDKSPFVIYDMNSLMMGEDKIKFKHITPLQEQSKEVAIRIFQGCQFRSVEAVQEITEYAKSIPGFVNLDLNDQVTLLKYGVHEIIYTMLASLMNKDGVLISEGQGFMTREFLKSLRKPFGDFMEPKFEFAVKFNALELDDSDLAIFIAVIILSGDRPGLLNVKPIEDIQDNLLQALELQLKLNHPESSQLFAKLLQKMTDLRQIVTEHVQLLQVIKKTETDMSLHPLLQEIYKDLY
Chain of frog Thyroid hormone Receptor alpha (TRa), thra-a (gene 397942) (P15204 whole entry, looked up, the tested form may be a part): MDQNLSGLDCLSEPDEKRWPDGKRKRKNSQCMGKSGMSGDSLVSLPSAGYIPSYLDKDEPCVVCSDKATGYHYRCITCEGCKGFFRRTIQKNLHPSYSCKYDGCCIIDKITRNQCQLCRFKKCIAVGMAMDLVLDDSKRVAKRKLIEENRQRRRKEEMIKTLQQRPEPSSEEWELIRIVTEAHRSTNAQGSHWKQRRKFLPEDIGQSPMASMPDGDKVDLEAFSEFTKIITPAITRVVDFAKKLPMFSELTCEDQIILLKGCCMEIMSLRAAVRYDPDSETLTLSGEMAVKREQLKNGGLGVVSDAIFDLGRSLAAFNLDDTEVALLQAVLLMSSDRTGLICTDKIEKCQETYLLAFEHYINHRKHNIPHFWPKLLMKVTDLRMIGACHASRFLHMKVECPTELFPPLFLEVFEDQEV
Chain of human Thyroid hormone Receptor alpha (TRa), THRA (gene 7067) (P10827 whole entry, looked up, the tested form may be a part): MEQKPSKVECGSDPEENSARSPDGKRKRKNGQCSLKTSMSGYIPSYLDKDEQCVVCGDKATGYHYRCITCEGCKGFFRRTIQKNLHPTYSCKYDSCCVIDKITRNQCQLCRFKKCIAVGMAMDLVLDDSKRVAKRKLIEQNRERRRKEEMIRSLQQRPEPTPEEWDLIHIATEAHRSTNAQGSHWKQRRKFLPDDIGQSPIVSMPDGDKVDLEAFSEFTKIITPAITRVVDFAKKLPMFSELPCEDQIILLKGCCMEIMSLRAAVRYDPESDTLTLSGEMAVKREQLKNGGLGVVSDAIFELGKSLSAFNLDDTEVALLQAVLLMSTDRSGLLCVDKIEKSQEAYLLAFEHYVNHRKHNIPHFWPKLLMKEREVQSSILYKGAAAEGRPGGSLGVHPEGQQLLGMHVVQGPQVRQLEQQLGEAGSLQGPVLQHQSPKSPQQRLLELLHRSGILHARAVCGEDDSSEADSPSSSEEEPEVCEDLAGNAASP
Chain of Estrogen receptor beta (Homo sapiens) (Q92731 whole entry, looked up, the tested form may be a part): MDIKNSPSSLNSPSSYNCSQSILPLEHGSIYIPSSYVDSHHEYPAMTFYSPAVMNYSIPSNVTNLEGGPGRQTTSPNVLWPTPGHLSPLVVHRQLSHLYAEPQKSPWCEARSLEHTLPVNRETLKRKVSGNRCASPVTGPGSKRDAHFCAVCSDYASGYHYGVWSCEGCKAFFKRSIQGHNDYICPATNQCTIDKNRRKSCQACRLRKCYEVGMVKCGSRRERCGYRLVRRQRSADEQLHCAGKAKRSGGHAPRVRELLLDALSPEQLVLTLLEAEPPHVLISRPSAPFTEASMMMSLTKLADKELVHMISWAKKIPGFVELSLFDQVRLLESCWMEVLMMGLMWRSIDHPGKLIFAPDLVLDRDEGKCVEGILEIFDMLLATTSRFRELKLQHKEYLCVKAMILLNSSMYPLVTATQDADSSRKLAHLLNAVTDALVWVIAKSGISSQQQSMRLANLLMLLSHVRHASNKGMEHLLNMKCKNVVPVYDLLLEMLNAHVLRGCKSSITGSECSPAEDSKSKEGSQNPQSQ
Chain of human Thyroid hormone Receptor beta (TRb), THRB (gene 7068) (P10828 whole entry, looked up, the tested form may be a part): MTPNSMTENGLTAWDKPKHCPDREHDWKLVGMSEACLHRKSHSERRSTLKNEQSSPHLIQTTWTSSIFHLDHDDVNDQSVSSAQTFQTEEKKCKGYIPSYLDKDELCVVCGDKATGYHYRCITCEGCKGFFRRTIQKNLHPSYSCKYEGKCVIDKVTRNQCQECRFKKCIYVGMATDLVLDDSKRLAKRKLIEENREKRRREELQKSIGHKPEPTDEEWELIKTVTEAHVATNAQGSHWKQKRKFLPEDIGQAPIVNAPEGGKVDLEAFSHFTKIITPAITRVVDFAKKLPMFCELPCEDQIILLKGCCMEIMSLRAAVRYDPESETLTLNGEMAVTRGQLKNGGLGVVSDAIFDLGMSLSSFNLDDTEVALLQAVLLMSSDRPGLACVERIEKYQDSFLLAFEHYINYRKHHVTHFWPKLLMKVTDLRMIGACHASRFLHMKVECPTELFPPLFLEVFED

With `CCCCNC(=O)OCC#CI`, the molecule was called inactive in assay [1], in assay [4], in [5], in [6], in assay [7] and in [9]. For the same molecule, in [10], the molecule was classed as inactive. The AC50 in [2] was 11.1 µM (active); in assay [3] it was 11.1 µM (active); in [8] it was 23.2 µM (active).

On to `COC(=O)N(OC)c1ccccc1COc1ccn(-c2ccc(Cl)cc2)n1`, for which the call in assay [11], in [12], in assay [1], in assay [13], in assay [4] and in [6] was inactive. In addition, the call in assay [14], in assay [15], in assay [8], in [9], in assay [16] and in [10] was inactive. In assay [17], the molecule was classed as inactive. Besides, the AC50 in assay [2] was 3.24 µM (active); in [3], 2.93 µM (active); in assay [5] it was 1.51 µM (active); in [7], 3.33 µM (active).

On to `CCCN(CCC)c1c([N+](=O)[O-])cc(S(N)(=O)=O)cc1[N+](=O)[O-]`, for which the AC50 in assay [11] was 14.8 µM (active); in assay [12], 49.1 µM (active); in assay [18], 54.4 µM (active); in assay [2] it was 46.9 µM (active); in [3] it was 24.4 µM (active); in assay [4] it was 8.93 µM (active). For the same molecule, the AC50 in assay [5] is 8.28 µM (active); in assay [6] it was 8.29 µM (active); in assay [7] it was 9.26 µM (active); in assay [15], 9.16 µM (active); in assay [8], 161 µM (active). Moreover, the call in [1], in [13], in assay [14], in assay [9], in [16] and in assay [10] was inactive.

On to `CCOC(=O)CC(SP(=S)(OC)OC)C(=O)OCC` (stereo not drawn), for which the AC50 with AR (gene 367) is 88.6 µM (active).

`CN(C)C(=S)SSC(=S)N(C)C`: in the assay with AR (gene 367), the AC50 is 20.6 µM (active).

`CS/C(C)=N/OC(=O)N(C)SN(C)C(=O)O/N=C(\C)SC`: the AC50 with AR (gene 367) is 76.7 µM (active).

As to `CCON=C(CC)C1=C(O)CC(c2c(C)cc(C)cc2C)CC1=O` (stereo not drawn), in the assay with AR (gene 367), the molecule was called inactive.
